The full list was thinned out, with hits kept by preference.
STK33 inh = STK33 kinase inhibitors, primary screen, biochemical, luminescence, ADP-Glo, MBP substrate; AID 2322, 2010; 27,000 compounds, 0.44% hits; Serine/threonine-protein kinase 33 (Homo sapiens), Q9BYT3; inhibition, % at 12.5 µM; in the data active means inhibition above about 20%
ID4 binder = binders of human ID4 protein, primary screen, biochemical, small molecule microarray, single point; Flag-ID4 binding, fluorescence F/B; AID 624137, 2012; calls only; 31,000 compounds, 1.2% hits; call rule not given here;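 further: a binder raises fluorescence above local background on the spot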
Target sequence (P47928 whole entry, looked up): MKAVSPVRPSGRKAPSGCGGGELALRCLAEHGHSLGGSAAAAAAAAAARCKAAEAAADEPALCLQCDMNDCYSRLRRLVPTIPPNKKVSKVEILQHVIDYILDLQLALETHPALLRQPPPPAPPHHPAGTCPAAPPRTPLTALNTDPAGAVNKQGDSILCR
Active calls of the source: *; i = inactive; · = no result given; + = active, no number.

SMILES | STK33 inh | ID4 binder
COc1ccc(S(=O)(=O)N2CCN(Cc3cccc(OCCO)c3)CC2)cc1 | -2 | ·
CCOc1ccc(N2C(=O)CC(Sc3nc(O)c(CC)c(=O)[nH]3)C2=O)cc1 (configuration not stated) | 1 | +
O=C1C=CC(O)(/C=C/C(=O)OC[C@H]2O[C@@H](Oc3ccc(O)cc3)[C@H](O)[C@@H](OC(=O)/C=C/C3(O)C=CC(=O)C=C3)[C@@H]2O)C=C1 | 52* | i
Cc1noc(C)c1S(=O)(=O)Nc1ccc2c(c1)CC(=O)N([C@H](C)CO)C[C@@H](C)[C@@H](CN(C)C(=O)Nc1ccc3c(c1)OCO3)O2 | -1 | ·
CN1CCc2cccc3c2[C@H]1Cc1ccc(O)c(O)c1-3 | 24* | i
COc1ccc(-c2cn(CCNC(=O)[C@H](Cc3ccccc3)NS(=O)(=O)c3ccc(C)cc3)nn2)cc1OC | · | +
C[C@@H]1CN([C@@H](C)CO)C(=O)CCCn2cc(nn2)CO[C@@H]1CN(C)CC1CCCCC1 | -2 | i
Cc1ccc2c(C(=O)Nc3sc4c(c3C(N)=O)CCCCC4)cc(-c3ccccn3)nc2c1C | 6 | +
Cc1cccc(OCC(O)Cn2cnc3ccccc32)c1C (configuration not stated) | 0 | i
C[C@@H]1CN([C@@H](C)CO)C(=O)c2cc(C#Cc3cccnc3)cnc2O[C@@H]1CN(C)C | · | i
O=C1c2c(O)ccc(O)c2C(=O)c2c(NCCNCCO)ccc(NCCNCCO)c21 | 58* | i
Cc1ccc(NS(=O)(=O)c2cccc(C(=O)Nc3ccccc3C(=O)O)c2)cc1 | -2 | +
CCc1ccnc(NC(=O)CC2(CC(=O)O)CCCCC2)c1 | · | i
Cc1ccc(S(=O)(=O)N2CCN(Cc3cccc(OCCO)c3)CC2)cc1 | -3 | +
Cc1noc(C)c1S(=O)(=O)N(C)C[C@@H]1OCc2cnnn2CCCC(=O)N([C@@H](C)CO)C[C@@H]1C | -4 | +
O=C(CSc1nnnn1-c1ccccc1)Nc1cccc(C(=O)O)c1 | 0 | i
COc1ccc(S(=O)(=O)NCC2CCCO2)cc1-c1nnc2c3ccccc3c(C)nn12 (configuration not stated) | 4 | i
O=C1N[C@@H](Cc2ccccc2)C(=O)N2[C@@H]1C[C@@H](C(=O)NCc1ccc(F)cc1)[C@H]2c1cccc(OCCO)c1 | -1 | ·
COc1ccc(-c2ccc3c(c2)O[C@@H](CN(C)C)[C@@H](C)CN([C@@H](C)CO)S3(=O)=O)cc1 | · | i
NCCNc1ccc([N+](=O)[O-])c(Sc2nc3ccccc3[nH]2)c1 | -2 | i
COc1ccc(S(=O)(=O)N(C)CC(=O)Nc2ccc(F)c(Cl)c2)cc1C | -3 | i
OC(COc1ccc(Cl)cc1)Cn1cnc(-c2ccccc2)c1 (configuration not stated) | 21* | i
COc1c(O[C@@H]2O[C@H](C(=O)O)[C@@H](O)[C@H](O)[C@H]2O)cc(O)c2c(=O)cc(-c3ccccc3)oc12 | 0 | i
O=C(c1ccc(F)cc1)C1CCN(CCn2c(=O)[nH]c3ccccc3c2=O)CC1 | 4 | +
O=C(CC1(O)C(=O)N(Cc2cccc3ccccc23)c2ccccc21)c1ccccn1 (configuration not stated) | 9 | i
SMILES | STK33 inh | ID4 binder
CC(=O)N(C)C[C@@H]1Oc2ncc(C#CCC3CCCC3)cc2C(=O)N([C@H](C)CO)C[C@H]1C | · | i
COc1ccc(-c2cc(=O)c3c(O)cc(O)cc3o2)cc1O | 46* | ·
COc1cc(O)c(CC=C(C)C)cc1C(=O)/C=C/c1ccc(O)c(CC=C(C)C)c1 | 0 | ·
C[C@H](CCC(=O)O)[C@H]1CC[C@H]2[C@@H]3C(=O)C[C@@H]4CC(=O)CC[C@]4(C)[C@H]3CC(=O)[C@]12C | -1 | +
C[C@@H]1CN([C@@H](C)CO)C(=O)c2cc(NS(=O)(=O)c3cn(C)cn3)ccc2O[C@@H]1CN(C)S(=O)(=O)c1cccs1 | -1 | ·
COCCOC(=O)N1C(=O)[C@@]2(c3cc(C#Cc4ccc(OC)cc4)ccc31)[C@H](c1ccccc1OCCO)N1[C@H](c3ccccc3)[C@H](c3ccccc3)OC(=O)[C@H]1[C@@H]2C(N)=O | 1 | ·
COc1ccc(-c2nc(SCc3ccc(OC)c([N+](=O)[O-])c3)n[nH]2)cc1 | 3 | i
CC(C(=O)Nc1ccccc1Cl)N(c1ccc(Cl)cc1)S(C)(=O)=O (configuration not stated) | -1 | i
COc1cccc(/C=C2\SC(=S)N(CCCC(=O)O)C2=O)c1 | · | i
C[C@@H]1CCCCO[C@@H](CN(C)Cc2ccccc2)[C@@H](C)CN([C@H](C)CO)C(=O)c2cc(NS(=O)(=O)c3cn(C)cn3)ccc2O1 | 0 | ·
O=C(O)c1ccc(NS(=O)(=O)c2cccc(C(=O)Nc3ccccc3)c2)cc1 | 2 | i
Cc1noc(C)c1NC(=O)N(C)C[C@H]1OCCCC[C@@H](C)Oc2ccc(NS(C)(=O)=O)cc2C(=O)N([C@H](C)CO)C[C@H]1C | · | i
Cc1ccc(NC(=O)CSc2nnnn2-c2cccc(C(=O)O)c2)cc1C | -1 | +
O=C(Cn1c(COc2ccccc2)nc2ccccc21)N1CCOCC1 | 1 | i
Cc1noc(C)c1S(=O)(=O)N(C)C[C@H]1Oc2c(cccc2N(C)C)C(=O)N([C@@H](C)CO)C[C@@H]1C | · | i
O=C1O[C@H](c2ccccc2)[C@H](c2ccccc2)N2[C@H]1[C@@H](C(=O)N1CCCCCCC1)[C@]1(C(=O)Nc3ccc(C#CC4=CCCCC4)cc31)[C@H]2c1ccccc1OCCO | 22* | i
CN1C(=O)C2C=CC=CC2N=C1SCc1ccccc1F (configuration not stated) | · | i
Cc1cccnc1NCC(O)COc1ccccc1 (configuration not stated) | 2 | +
C[C@H]1CCCCO[C@@H](CN(C)Cc2ccc(C(=O)O)cc2)[C@@H](C)CN([C@@H](C)CO)C(=O)c2cc(NS(=O)(=O)c3ccccc3)ccc2O1 | · | +
CC(=O)O[C@@]1(C)C[C@@H](OC(=O)/C=C/c2ccc(O)cc2)[C@@H]2C(C(=O)O)=COC(O[C@@H]3O[C@H](CO)[C@@H](O)[C@H](O)[C@H]3O)[C@@H]21 (some centres not stated) | 0 | ·
O=C1Nc2ccc(Br)cc2/C1=C/c1cc2c([nH]1)CCCC2 | 72* | ·
COc1cccc(S(=O)(=O)N2CCCC2C(=O)O)c1 (configuration not stated) | -5 | i
CCC(Sc1nnc2c(n1)[nH]c1ccccc12)C(=O)Nc1cccc2ccccc12 (configuration not stated) | 5 | i
C[C@@H]1CN([C@@H](C)CO)C(=O)c2cc(C3=CCCC3)cnc2O[C@@H]1CN(C)Cc1cccnc1 | · | i
CN(C)CCCn1cc(C2=C(c3c[nH]c4ccccc34)C(=O)NC2=O)c2ccccc21 | 114* | i
SMILES | STK33 inh | ID4 binder
C[C@@H]1CCCCO[C@H](CN(C)C(=O)Cc2ccccc2)[C@H](C)CN([C@@H](C)CO)C(=O)c2cc(NC(=O)c3ccncc3)ccc2O1 | · | i
C=CCNC(=O)[C@@H]1[C@H]2C(=O)O[C@H](c3ccccc3)[C@H](c3ccccc3)N2[C@H](c2ccc(O)cc2)[C@@]12C(=O)Nc1ccc(C#Cc3ccc(OC)cc3)cc12 | 1 | i
O=C(CCCCCCCCc1ccccc1)c1c(O)cc(O)cc1O | -4 | i
COc1cc(-c2nc3sc4c(c3c(=O)[nH]2)CCCC4)cc(Br)c1OCC(=O)O | 5 | +
C=CCN1C(=O)[C@@]2(O[C@@H](CCn3cc(CCO)nn3)[C@H]([Si](C)(C)c3ccc(OC)cc3)[C@H]2C)c2cc(N3CCC3=O)ccc21 | 2 | ·
C[C@H]1CN([C@@H](C)CO)C(=O)c2cccc(N(C)C)c2O[C@@H]1CN(C)S(=O)(=O)c1ccc(Cl)cc1 | · | +
O=C(O)CCCC(=O)Nc1ccc(Cl)c(Cl)c1 | -3 | i
O=C1Cc2c([nH]c3ccc([N+](=O)[O-])cc23)-c2ccccc2N1 | 23* | ·
